# Assay outcomes: PubChem BioAssay, National Center for Advancing Translational Sciences (NCATS)
# Pol III holo inh = qHTS Assay for Inhibitors of DNA Polymerase III Holoenzyme System; Potency, µM (top dose mostly 57.1 µM), inactives show top-dose activity change, negative = inhibition; 71,000 tested, 0.25% active; AID 603, 2007; reconstituted DNA polymerase III holoenzyme replication, biochemical; note: potency is the fitted concentration of half-maximal effect; % is set by controls: 0 for no effect and ±100 for the full control effect
#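 Reconstituted *E. coli* holoenzyme (0.35 nM Pol III, 1 nM beta, 154 nM SSB, 2 nM primase) was preincubated with compound for 15 min at RT. Synthesis on 1.4 nM ssM13Gori ran 35 min, then was stopped with PicoGreen/EDTA and read as dsDNA fluorescence.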
# ALOX15B inhib = qHTS Assay for Inhibitors of 15-hLO-2 (15-human lipoxygenase 2); 110,000 tested, 0.56% active; purified 15hLO-2, xylenol orange hydroperoxide absorbance; Potency, µM (highest dose often 57.1 µM), for the others: top-dose activity change, negative = inhibition, actives largely listed as inhibitors; Polyunsaturated fatty acid lipoxygenase ALOX15B (Homo sapiens), O15296; note: potency is the fitted concentration of half-maximal effect; % is set by controls: 0 for no effect and ±100 for the full control effect; nearly all actives have a fitted effect of over 60% in size
#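 Purified human 15hLO-2 (50 nM final) preincubated with compounds 15 min at room temperature in 25 mM Hepes pH 7.5, 0.01% Triton X-100, then 45 uM arachidonic acid added for 90 min; hydroperoxide detected via ferrous/xylenol orange, 573/405 nm absorbance ratio.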
# 15-hLO inh = qHTS Assay for Inhibitors of 15-hLO (15-human lipoxygenase); 74,000 tested, 1.4% active; purified 15hLO-1, xylenol orange hydroperoxide absorbance; Polyunsaturated fatty acid lipoxygenase ALOX15 (Homo sapiens), P16050; Potency, µM (doses to about 57.1 µM), for inactives: at the highest dose activity change, negative = inhibition, actives largely listed as inhibitors; note: potency is the fitted concentration of half-maximal effect; % is set by controls: 0 for no effect and ±100 for the full control effect; nearly all actives have a fitted effect of over 55% in size
# Target sequence (P16050 whole entry, looked up): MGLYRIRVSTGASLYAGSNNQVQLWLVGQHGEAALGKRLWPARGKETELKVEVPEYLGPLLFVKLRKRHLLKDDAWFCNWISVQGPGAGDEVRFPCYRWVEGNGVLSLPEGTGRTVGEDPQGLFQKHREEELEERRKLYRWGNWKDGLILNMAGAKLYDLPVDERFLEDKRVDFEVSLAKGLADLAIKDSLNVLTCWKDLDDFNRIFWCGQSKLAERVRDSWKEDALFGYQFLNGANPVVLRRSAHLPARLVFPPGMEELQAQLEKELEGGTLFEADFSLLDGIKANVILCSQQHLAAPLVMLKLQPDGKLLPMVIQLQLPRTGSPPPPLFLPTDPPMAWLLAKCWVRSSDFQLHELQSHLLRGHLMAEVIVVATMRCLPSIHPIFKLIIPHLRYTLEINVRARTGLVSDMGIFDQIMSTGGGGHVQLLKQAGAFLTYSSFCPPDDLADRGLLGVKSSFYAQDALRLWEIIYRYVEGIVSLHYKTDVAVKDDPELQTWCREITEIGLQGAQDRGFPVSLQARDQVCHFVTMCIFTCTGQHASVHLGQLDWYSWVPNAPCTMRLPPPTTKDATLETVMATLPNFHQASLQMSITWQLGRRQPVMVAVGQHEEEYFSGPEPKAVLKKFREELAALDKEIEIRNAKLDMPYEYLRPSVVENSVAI
#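 Purified human 15hLO-1 (40 nM) in 25 mM Hepes pH 7.5, 0.01% Triton X-100, preincubated 15 min RT with compound, then 50 uM arachidonic acid for 6 min. Hydroperoxide read by ferrous/xylenol orange, 30 min; 573/405 nm absorbance ratio gave progress.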
# BRCT PPI green = qHTS Assay for Inhibitors of BRCT-Phosphoprotein Interaction (Green Fluorophore) | Breast cancer type 1 susceptibility protein (Homo sapiens), P38398 | BRCA1 BRCT-phosphopeptide binding, green fluorescence polarization | Potency, µM (series often up to 76.9 µM), without a hit: at the top dose activity change, negative = inhibition, hits mostly inhibitors | 75,000 tested, 0.05% active | AID 875, 2007;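 note: potency is the fitted concentration of half-maximal effect; plate controls were peptide without protein for full effect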
#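 Compounds were incubated for 12 min at room temperature with a complex of 100 nM fluorescein-tagged pBACH1 decapeptide and 250 nM His-tagged BRCT protein. Buffer was phosphate pH 7.3 with EDTA, DTT and Tween 20. Disruption of binding lowers the polarization signal.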
# TsaE inh = qHTS Assay for Inhibitors of YjeE; AID 605, 2007; tRNA threonylcarbamoyladenosine biosynthesis protein TsaE (Escherichia coli (strain …; Potency, µM; purified YjeE enzyme, qHTS inhibition assay; 71,000 tested, 0.05% active
#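 Fluorescence polarization of a BODIPY Texas Red–ADP probe (2 uM) bound to purified YjeE (10 uM) was read after 15 min room-temperature incubation with compounds. Loss of polarization marks inhibitors; ADP serves as titrated control.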
# BRCT PPI red = qHTS Assay for Inhibitors of BRCT-Phosphoprotein Interaction (Red Fluorophore); Breast cancer type 1 susceptibility protein (Homo sapiens), P38398; BRCT-phosphopeptide binding, red fluorescence polarization; Potency, µM (highest dose often 76.9 µM), without a hit: at the top dose activity change, negative = inhibition, usual class: inhibitors; AID 892, 2007; 75,000 tested, 0.03% active; note: % is set by controls: 0 for no effect and ±100 for the full control effect
#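 Rhodamine-labelled pBACH1 10-mer (100 nM) bound to BRCT domain (100 nM) at pH 7.3; compounds incubated 12 min room temperature, polarization read. Free peptide defines full inhibition; unlabelled decapeptide titrated as control.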
# * marks the source's active call; other numbers are inactive results; i = inactive; u = inconclusive; x = no result given; ! = a repeat was not active; [ ] = remark or other dose. This is one part of a sample in which hits are shown more often than they occur. Calls come from the whole dose curve; as a rule, active = well fitted curve in the direction sought with a large enough effect; inconclusive = small, poorly fitted or top-dose-only effect, or another doubt; inactive = no such curve, though single readings can be large; an effect the other way counts as inactive or inconclusive.
SMILES,Pol III holo inh,ALOX15B inhib,15-hLO inh,BRCT PPI green,TsaE inh,BRCT PPI red
O=c1cc(-c2ccccc2O)oc2cc(O)cc(O)c12,-9%,-23%,-8%[25.6 µM],0%,i,-2%
CC(C)C1=CC2=CC[C@H]3[C@@](C)(CCC[C@]3(C)C(=O)O)[C@@H]2CC1,-4%,x,x,x,i,x
N#CC1=C2SCN(c3ccccc3)CN2C(=O)CC1c1ccccc1Cl (stereo not drawn),-5%,7.9µM*,u,0%,i,2%
O=C(CSc1nnc(-c2ccccc2)o1)c1ccc2c(c1)OCCO2,2%,-9%,4%,-1%,i,0%
O=[N+]([O-])c1cc(C(F)(F)F)ccc1NCCNC(=S)Nc1ccc(Cl)cc1,x,32µM*,x,x,x,x
COc1ccc(NC(=O)c2cc(-c3ccc(C)o3)nc3ccccc23)cc1OC,-4%,u,32µM*,0%,i,-1%
CC1(C)CC(Nc2ccc(Nc3ccccc3)cc2)CC(C)(C)N1,-10%[11.4 µM],4µM*,u,-1%[15.4 µM],i,0%[15.4 µM]
O=C(CSc1nnc(-c2ccccc2)o1)c1nnc(-c2ccccc2)o1,0%,-27%,20µM*,10%,i,0%
Cc1ccc(-c2nc3cnccn3c2Nc2ccc3c(c2)OCCO3)o1,2%,-29%,25µM*,-4%,i,-2%
CC1CCC(C(=O)O)NC1c1cccc(N2CCCC2=O)c1 (stereo not drawn),x,x,6%[11.4 µM],-7%[15.4 µM],x,0%[15.4 µM]
COc1cc(C(Nc2ccccn2)c2ccc3ccc(C)nc3c2O)cc(OC)c1O (stereo not drawn),8%,77%,13µM*,-2%,i,-1%
COc1cc(C2CC(=O)Oc3ccc(O)cc32)cc(OC)c1OC (stereo not drawn),x,-21%[0.0915 µM],x,x,x,x
N#CC1=C2SCN(c3ccccc3)CN2C(=O)CC1c1c(Cl)cccc1Cl (stereo not drawn),-5%,7.9µM*,3.2µM*,-1%,i,-1%
CCc1cc(-c2[nH]ncc2-c2ccc3c(c2)OCO3)c(O)cc1O,-2%,14%,25µM*,-4%,i,-1%
Fc1ccc(CNc2nc(-c3ccco3)cc(C(F)(F)F)n2)cc1,-6%,-9%,25µM*,17%,i,-2%
Cc1ccc(-n2c(N)c(-c3nc4ccccc4n3C)sc2=S)cc1,-4%,-3%,3.2µM*,2%,i,0%
O=C(c1ccco1)N1CCN(C(=O)c2cc(-c3ccncc3)nc3ccc(Br)cc23)CC1,-1%,x,5%,1%,i,0%
COc1ccc(-c2cc([C@H](O)[C@@H]3CCCCN3)c3ccccc3n2)cc1,-10%[11.4 µM],24%[11.4 µM],5%[11.4 µM],1%[15.4 µM],i,-1%[15.4 µM]
O=c1c(-c2ccccc2)coc2cc(O)cc(O)c12,x,5%,3.2µM*,-1%[3.08 µM],x,u
N#C/C(=C\c1cccs1)Sc1nc2ccccc2s1,-13%,-5%,u,-2%,i,0%
CCCCCCCCCCCCCCCCCCNC(=O)OC[C@@H](COP(=O)([O-])OCC[n+]1ccsc1)OC,-3%,-23%,12%,-4%,i,-1%
COc1cc(OC)cc(C(=O)NC(=S)NCCc2ccccc2)c1,x,7.9µM*,x,x,x,x
CCOC(=O)C1=C(C)NC(C)=C(C(=O)OCC)C1c1cn(-c2ccccc2)nc1-c1ccco1,x,-17%,x,x,x,x
CCN(CC)CCC[C@H](C)Nc1c2ccc(Cl)cc2nc2ccc(OC)cc12,32µM*!,30%[25.6 µM],-4%[25.6 µM],u,i,-1%[34.4 µM]
COc1cccc(Nc2ncc3nc(-c4ccccc4)c(=O)n(C)c3n2)c1,-2%,2%,-11%,-4%,i,1%
SMILES,Pol III holo inh,ALOX15B inhib,15-hLO inh,BRCT PPI green,TsaE inh,BRCT PPI red
COC(=O)CSc1nc(-c2ccc(C)cc2)c2c(c1C#N)CCCC2,x,2%,x,x,x,x
Cc1noc(C)c1COC(=O)Cc1ccc(Cl)c(Cl)c1,12%,12%,25µM*,2%,i,0%
COC(=O)COc1ccc(S(=O)(=O)NCCC2=CCCCC2)cc1,-5%,-6%[11.4 µM],-6%,-1%,i,-1%
C=C1c2c(Cl)ccc(O)c2C(O)=C2C(=O)[C@@]3(O)C(O)=C(C(N)=O)C(=O)[C@@H](N(C)C)[C@@H]3[C@@H](O)[C@H]12,-5%[25.6 µM],10%[25.6 µM],1%[25.6 µM],-2%[34.4 µM],i,0%[34.4 µM]
OC[C@@H]1O[C@@H](n2cnc3c(NCCc4ccccc4)ncnc32)[C@@H](O)[C@H]1O,-5%,x,x,x,i,x
N.N.O=C(O)C1(C(=O)O)CCC1.[Pt],7.9µM*,-6%,0.63µM*,-2%[3.08 µM],i,1%
COc1nc(Nc2ccc(O)cc2)nc(OC(C(F)(F)F)C(F)(F)F)n1,2%,-4%,25µM*,-3%,i,-3%
CCC1=C/C(=C/N(C)c2ccccc2)C(=O)S1,-1%,-25%,25µM*,-6%,i,-2%
COC(=O)c1ccc(O)c(Sc2cc(C(=O)OC)ccc2O)c1,3%,u,16µM*,0%,i,-3%
COc1cccc(C2CC(=O)N3CN(c4ccccc4F)CSC3=C2C#N)c1 (stereo not drawn),-2%,u,u,-1%,i,0%
Cc1csc(NC(=O)CSc2nnc(Cc3cccn3C)n2CCc2ccccc2)n1,-8%,x,13µM*,-6%,i,-2%
CN1/C(=C/C=N/n2cnnc2)C(C)(C)c2ccccc21,-6%,-2%[2.29 µM],25µM*,-1%,i,1%
O=C(O)CCCNc1cc(N2CCC3(CC2)OCCO3)c2noc3c2c1C(=O)c1ccccc1-3,3.2µM*,x,u,-15%,i,u
COc1ccc(C2Nc3ccccc3C(=O)N2Cc2ccco2)cc1COc1ccccc1F (stereo not drawn),x,-17%,x,x,x,x
CC1=CC(=O)CC(C)(C)[C@@]1(O)/C=C\C(C)=C\C(=O)O,-4%,x,x,x,i,x
Cc1c2oc3c(C)ccc(C(=O)N[C@@H]4C(=O)N[C@H](C(C)C)C(=O)N5CCC[C@H]5C(=O)N(C)CC(=O)N(C)[C@@H](C(C)C)C(=O)O[C@@H]4C)c3nc-2c(C(=O)N[C@@H]2C(=O)N[C@H](C(C)C)C(=O)N3CCC[C@H]3C(=O)N(C)CC(=O)N(C)[C@@H](C(C)C)C(=O)O[C@@H]2C)c(N)c1=O,0.02µM*,-10%[0.0915 µM],13µM*,0%,i,-5%
N#C/C(=C\c1ccc(O)c(O)c1)C(=O)NCCCCc1ccccc1,-12%,16µM*,1.6µM*,0%,i,-4%
